Results on 39 sequences are retold here after article PMC7862700, “An all-to-all approach to the identification of sequence-specific readers for epigenetic DNA modifications on cytosine”.

Sequence of ELF1 (P32519 whole entry): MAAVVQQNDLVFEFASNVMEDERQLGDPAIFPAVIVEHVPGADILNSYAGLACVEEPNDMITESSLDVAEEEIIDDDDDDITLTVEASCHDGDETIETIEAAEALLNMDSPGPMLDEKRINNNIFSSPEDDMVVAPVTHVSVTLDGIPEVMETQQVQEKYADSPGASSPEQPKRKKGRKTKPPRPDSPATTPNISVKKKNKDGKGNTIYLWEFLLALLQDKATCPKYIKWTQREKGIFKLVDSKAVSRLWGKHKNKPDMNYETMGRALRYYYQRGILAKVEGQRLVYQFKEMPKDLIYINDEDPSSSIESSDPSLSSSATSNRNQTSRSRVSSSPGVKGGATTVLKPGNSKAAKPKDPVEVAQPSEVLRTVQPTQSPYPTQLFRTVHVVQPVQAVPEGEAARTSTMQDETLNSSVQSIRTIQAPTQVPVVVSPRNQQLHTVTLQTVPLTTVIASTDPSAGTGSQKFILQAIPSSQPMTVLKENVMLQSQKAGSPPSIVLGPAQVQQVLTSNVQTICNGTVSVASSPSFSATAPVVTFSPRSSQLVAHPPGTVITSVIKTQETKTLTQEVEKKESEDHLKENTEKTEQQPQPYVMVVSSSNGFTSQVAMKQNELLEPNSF

In the first experiment the target is T1, ERG (Homo sapiens, UniProt P11308 1-479).
T1 sequence: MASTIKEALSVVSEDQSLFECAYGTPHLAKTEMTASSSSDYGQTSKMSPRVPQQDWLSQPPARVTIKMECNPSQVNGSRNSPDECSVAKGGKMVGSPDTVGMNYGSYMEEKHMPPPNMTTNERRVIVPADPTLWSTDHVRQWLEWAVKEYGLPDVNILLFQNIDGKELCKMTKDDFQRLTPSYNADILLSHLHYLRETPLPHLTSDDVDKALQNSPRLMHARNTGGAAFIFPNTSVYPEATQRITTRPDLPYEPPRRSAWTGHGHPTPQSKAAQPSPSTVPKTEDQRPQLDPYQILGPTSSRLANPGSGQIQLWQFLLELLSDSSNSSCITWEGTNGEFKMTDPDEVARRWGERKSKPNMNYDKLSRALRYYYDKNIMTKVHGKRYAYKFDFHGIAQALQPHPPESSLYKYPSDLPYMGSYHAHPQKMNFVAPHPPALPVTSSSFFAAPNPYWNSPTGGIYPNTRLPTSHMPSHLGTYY
In words: DAPPL (digital affinity profiling via proximity ligation, sequencing); 10 mM Tris-HCl pH 7.5, 50 mM NaCl, 1 mM DTT, 4% glycerol, room temperature, 30 min; GST-TFs on glutathione beads, 16-mer random dsDNA library, 0.1% formaldehyde crosslink after washing; high values mean tight binding. Conditions: protein: recombinant; tags: N-terminal GST; dsDNA, one strand shown. An outline of the steps:
(§1)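 Pools were built from human transcription factors expressed in yeast as GST fusions, captured on glutathione beads and DNA-barcoded, along with a tag-only sample. Incubation with 200 nmole of a 16-mer random double-stranded DNA library lasted 30 min at room temperature in Tris/NaCl/DTT/glycerol buffer, and was followed by washing, 0.1% formaldehyde crosslinking, proximity ligation, PCR amplification and Illumina NextSeq500 sequencing. Binding signal is the quotient of each hexamer's read frequency for a factor and its frequency for the tag-only sample.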
CGGATG: the binding signal is 1.92 fold enrichment (6-mer frequency, TF over GST control).

Consider CCATAC, for which the binding signal is 1.08 fold enrichment (6-mer frequency, TF over GST control).

Regarding AACAGG, the binding signal was 1.23 fold enrichment (6-mer frequency, TF over GST control).

Take GTAACA: the binding signal is 1.06 fold enrichment (6-mer frequency, TF over GST control).

On to GCGCCT, for which the binding signal was 1.04 fold enrichment (6-mer frequency, TF over GST control).

Turning to TGTCCG, the binding signal is 1.58 fold enrichment (6-mer frequency, TF over GST control).

As for GCACAT, the binding signal was 1.2 fold enrichment (6-mer frequency, TF over GST control).

CGGCAT: the binding signal is 1.11 fold enrichment (6-mer frequency, TF over GST control).

For the sequence CACTCA, the binding signal is 1.16 fold enrichment (6-mer frequency, TF over GST control).

GTATGC: the binding signal was 1.11 fold enrichment (6-mer frequency, TF over GST control).

CACAAT: the binding signal was 1.11 fold enrichment (6-mer frequency, TF over GST control).

CGACCG: the binding signal is 1.36 fold enrichment (6-mer frequency, TF over GST control).

On to CCGCCC, for which the binding signal was 1.29 fold enrichment (6-mer frequency, TF over GST control).

As for GATGTC, the binding signal was 1.41 fold enrichment (6-mer frequency, TF over GST control).

Turning to CCACCC, the binding signal is 1.21 fold enrichment (6-mer frequency, TF over GST control).

Turning to TTGGCC, the binding signal was 1 fold enrichment (6-mer frequency, TF over GST control).

With GTACCT, the binding signal was 1.16 fold enrichment (6-mer frequency, TF over GST control).

Consider GATGCG, for which the binding signal was 1.16 fold enrichment (6-mer frequency, TF over GST control).

As to CATGGT, the binding signal was 1.38 fold enrichment (6-mer frequency, TF over GST control).

Take CGCCGC: the binding signal is 1.06 fold enrichment (6-mer frequency, TF over GST control).

For the sequence CTGTCA, the binding signal is 1.14 fold enrichment (6-mer frequency, TF over GST control).

GCCGAC: the binding signal was 1.17 fold enrichment (6-mer frequency, TF over GST control).

Turning to GCACAA, the binding signal was 1.1 fold enrichment (6-mer frequency, TF over GST control).

Regarding ACATGT, the binding signal is 1.11 fold enrichment (6-mer frequency, TF over GST control).

Regarding CTGGTC, the binding signal is 1.2 fold enrichment (6-mer frequency, TF over GST control).

For CCAAAC, the binding signal is 1.11 fold enrichment (6-mer frequency, TF over GST control).

Take ACAGGA: the binding signal is 1.22 fold enrichment (6-mer frequency, TF over GST control).

In the case of AGTGGC, the binding signal was 1.28 fold enrichment (6-mer frequency, TF over GST control).

For the sequence ACAAAC, the binding signal is 1.16 fold enrichment (6-mer frequency, TF over GST control).

Consider CACACG, for which the binding signal was 1.07 fold enrichment (6-mer frequency, TF over GST control).

As for CCCATC, the binding signal was 1.11 fold enrichment (6-mer frequency, TF over GST control).

CCGGTT: the binding signal is 2.2 fold enrichment (6-mer frequency, TF over GST control).

For CAAATG, the binding signal was 1.16 fold enrichment (6-mer frequency, TF over GST control).

Take CCGGTA: the binding signal is 1.7 fold enrichment (6-mer frequency, TF over GST control).

As for CATCAC, the binding signal was 1.15 fold enrichment (6-mer frequency, TF over GST control).

With CTGTGC, the binding signal was 1.11 fold enrichment (6-mer frequency, TF over GST control).

GAAGCG: the binding signal is 1.42 fold enrichment (6-mer frequency, TF over GST control).

Turning to CAATGC, the binding signal is 1.12 fold enrichment (6-mer frequency, TF over GST control).

For the sequence GTCACA, the binding signal is 1.13 fold enrichment (6-mer frequency, TF over GST control).

The target of the next experiment is ELF1 (Homo sapiens, UniProt P32519 1-619). Described as above. Conditions: protein: recombinant; tags: N-terminal GST; dsDNA, one strand shown. Summed up:
as §1
For CGGATG, the binding signal was 1.45 fold enrichment (6-mer frequency, TF over GST control).

Consider CCATAC, for which the binding signal was 1.18 fold enrichment (6-mer frequency, TF over GST control).

Regarding AACAGG, the binding signal is 1.08 fold enrichment (6-mer frequency, TF over GST control).

With GTAACA, the binding signal is 1.13 fold enrichment (6-mer frequency, TF over GST control).

Regarding GCGCCT, the binding signal is 1.1 fold enrichment (6-mer frequency, TF over GST control).

For TGTCCG, the binding signal was 1.41 fold enrichment (6-mer frequency, TF over GST control).

For GCACAT, the binding signal was 1.1 fold enrichment (6-mer frequency, TF over GST control).

Regarding CGGCAT, the binding signal is 1.08 fold enrichment (6-mer frequency, TF over GST control).

On to CACTCA, for which the binding signal was 1.24 fold enrichment (6-mer frequency, TF over GST control).

For GTATGC, the binding signal was 1.2 fold enrichment (6-mer frequency, TF over GST control).

In the case of CACAAT, the binding signal was 1.17 fold enrichment (6-mer frequency, TF over GST control).

Consider CGACCG, for which the binding signal was 1.17 fold enrichment (6-mer frequency, TF over GST control).

As to CCGCCC, the binding signal was 1.35 fold enrichment (6-mer frequency, TF over GST control).

In the case of GATGTC, the binding signal was 1.22 fold enrichment (6-mer frequency, TF over GST control).

For the sequence CCACCC, the binding signal was 1.23 fold enrichment (6-mer frequency, TF over GST control).

For TTGGCC, the binding signal was 1.1 fold enrichment (6-mer frequency, TF over GST control).

Regarding GTACCT, the binding signal is 1.22 fold enrichment (6-mer frequency, TF over GST control).

Take GATGCG: the binding signal is 1.11 fold enrichment (6-mer frequency, TF over GST control).

CATGGT: the binding signal was 1.21 fold enrichment (6-mer frequency, TF over GST control).

Regarding CGCCGC, the binding signal is 1.14 fold enrichment (6-mer frequency, TF over GST control).

In the case of CTGTCA, the binding signal is 1.19 fold enrichment (6-mer frequency, TF over GST control).

For GCCGAC, the binding signal was 1.1 fold enrichment (6-mer frequency, TF over GST control).

On to GCACAA, for which the binding signal was 1.09 fold enrichment (6-mer frequency, TF over GST control).

With ACATGT, the binding signal was 1.19 fold enrichment (6-mer frequency, TF over GST control).

For the sequence CTGGTC, the binding signal is 1.15 fold enrichment (6-mer frequency, TF over GST control).

As to CCAAAC, the binding signal is 1.16 fold enrichment (6-mer frequency, TF over GST control).

Consider ACAGGA, for which the binding signal was 1.04 fold enrichment (6-mer frequency, TF over GST control).

AGTGGC: the binding signal is 1.23 fold enrichment (6-mer frequency, TF over GST control).

With ACAAAC, the binding signal is 1.12 fold enrichment (6-mer frequency, TF over GST control).

Turning to CACACG, the binding signal is 1.21 fold enrichment (6-mer frequency, TF over GST control).

In the case of CCCATC, the binding signal is 1.12 fold enrichment (6-mer frequency, TF over GST control).

Regarding CCGGTT, the binding signal is 1.96 fold enrichment (6-mer frequency, TF over GST control).

With CAAATG, the binding signal was 1.22 fold enrichment (6-mer frequency, TF over GST control).

Turning to CCGGTA, the binding signal is 1.5 fold enrichment (6-mer frequency, TF over GST control).

Regarding CATCAC, the binding signal was 1.19 fold enrichment (6-mer frequency, TF over GST control).

In the case of CTGTGC, the binding signal was 1.14 fold enrichment (6-mer frequency, TF over GST control).

GAAGCG: the binding signal was 1.29 fold enrichment (6-mer frequency, TF over GST control).

With CAATGC, the binding signal was 1.21 fold enrichment (6-mer frequency, TF over GST control).

Turning to GTCACA, the binding signal is 1.17 fold enrichment (6-mer frequency, TF over GST control).

The next experiment concerns the target T2, EHF (Homo sapiens, UniProt Q9NZC4 1-300).
T2 sequence: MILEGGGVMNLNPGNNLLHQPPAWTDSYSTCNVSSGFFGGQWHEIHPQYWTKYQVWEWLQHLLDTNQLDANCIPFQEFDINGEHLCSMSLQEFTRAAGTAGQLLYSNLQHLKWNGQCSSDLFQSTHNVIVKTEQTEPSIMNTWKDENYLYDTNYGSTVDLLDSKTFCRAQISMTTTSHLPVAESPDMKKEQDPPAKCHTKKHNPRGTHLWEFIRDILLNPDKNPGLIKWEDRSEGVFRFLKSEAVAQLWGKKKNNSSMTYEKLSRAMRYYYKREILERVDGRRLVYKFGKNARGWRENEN
The experiment is described as above. The following applies: protein: recombinant; tags: N-terminal GST; dsDNA, one strand shown. An outline of the steps:
as §1
With CGGATG, the binding signal was 1.67 fold enrichment (6-mer frequency, TF over GST control).

For CCATAC, the binding signal is 1.19 fold enrichment (6-mer frequency, TF over GST control).

As for AACAGG, the binding signal is 1.18 fold enrichment (6-mer frequency, TF over GST control).

GTAACA: the binding signal was 1.21 fold enrichment (6-mer frequency, TF over GST control).

On to GCGCCT, for which the binding signal was 1.05 fold enrichment (6-mer frequency, TF over GST control).

As to TGTCCG, the binding signal is 1.42 fold enrichment (6-mer frequency, TF over GST control).

As for GCACAT, the binding signal is 1.14 fold enrichment (6-mer frequency, TF over GST control).

Take CGGCAT: the binding signal was 1.09 fold enrichment (6-mer frequency, TF over GST control).

For the sequence CACTCA, the binding signal is 1.19 fold enrichment (6-mer frequency, TF over GST control).

Consider GTATGC, for which the binding signal is 1.14 fold enrichment (6-mer frequency, TF over GST control).

Consider CACAAT, for which the binding signal is 1.07 fold enrichment (6-mer frequency, TF over GST control).

Turning to CGACCG, the binding signal was 1.11 fold enrichment (6-mer frequency, TF over GST control).

As for CCGCCC, the binding signal was 1.29 fold enrichment (6-mer frequency, TF over GST control).

Regarding GATGTC, the binding signal is 1.31 fold enrichment (6-mer frequency, TF over GST control).

CCACCC: the binding signal is 1.31 fold enrichment (6-mer frequency, TF over GST control).

On to TTGGCC, for which the binding signal was 1.17 fold enrichment (6-mer frequency, TF over GST control).

Turning to GTACCT, the binding signal is 1.29 fold enrichment (6-mer frequency, TF over GST control).

With GATGCG, the binding signal is 1.16 fold enrichment (6-mer frequency, TF over GST control).

With CATGGT, the binding signal is 1.22 fold enrichment (6-mer frequency, TF over GST control).

For CGCCGC, the binding signal was 1.27 fold enrichment (6-mer frequency, TF over GST control).

Turning to CTGTCA, the binding signal is 1.12 fold enrichment (6-mer frequency, TF over GST control).

With GCCGAC, the binding signal was 1.05 fold enrichment (6-mer frequency, TF over GST control).

As for GCACAA, the binding signal is 1.1 fold enrichment (6-mer frequency, TF over GST control).

With ACATGT, the binding signal was 1.09 fold enrichment (6-mer frequency, TF over GST control).

Take CTGGTC: the binding signal was 1.2 fold enrichment (6-mer frequency, TF over GST control).

CCAAAC: the binding signal was 1.07 fold enrichment (6-mer frequency, TF over GST control).

Take ACAGGA: the binding signal was 1.12 fold enrichment (6-mer frequency, TF over GST control).

In the case of AGTGGC, the binding signal is 1.4 fold enrichment (6-mer frequency, TF over GST control).

As to ACAAAC, the binding signal is 1.15 fold enrichment (6-mer frequency, TF over GST control).

With CACACG, the binding signal was 1.12 fold enrichment (6-mer frequency, TF over GST control).

On to CCCATC, for which the binding signal is 1.17 fold enrichment (6-mer frequency, TF over GST control).

Take CCGGTT: the binding signal is 1.97 fold enrichment (6-mer frequency, TF over GST control).

On to CAAATG, for which the binding signal was 1.1 fold enrichment (6-mer frequency, TF over GST control).

With CCGGTA, the binding signal was 1.62 fold enrichment (6-mer frequency, TF over GST control).

In the case of CATCAC, the binding signal was 1.13 fold enrichment (6-mer frequency, TF over GST control).

In the case of CTGTGC, the binding signal is 1.02 fold enrichment (6-mer frequency, TF over GST control).

Take GAAGCG: the binding signal was 1.53 fold enrichment (6-mer frequency, TF over GST control).

As to CAATGC, the binding signal is 1.17 fold enrichment (6-mer frequency, TF over GST control).

GTCACA: the binding signal is 1.07 fold enrichment (6-mer frequency, TF over GST control).
